Our source for the outcome and AC50 values is PubChem BioAssay (EPA / NIEHS).

What is called AC50 is the concentration giving half of the maximal activity seen.

A short description of test [1]: ATG_TAL_CIS: Attagene CIS-FACTORIAL HepG2 Assay for human TAL Basal Promoter (AID 2282966; active = hit-call score of the fitted dose curve at least 0.9, where 1 is the maximum; inactive = score below 0.9;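 also: background control endpoint measuring basal TAL promoter reporter mRNA not a specific factor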). Particulars: HepG2 Attagene cis-factorial TAL promoter reporter; actives raise or lower the signal. The method in brief:
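Background-control endpoint: basal TAL promoter reporter transcripts in transiently transfected HepG2, measured 24 h after dosing. Read-out by RT-PCR with fluorescent primer extension and capillary electrophoresis; gain or loss of signal fitted relative to DMSO.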

Test [2] in a line: ATG_TGFb_CIS: Attagene CIS-FACTORIAL HepG2 Assay for human Transforming Growth Factor (TGF) (AID 2282967; active = hit-call score of the fitted dose curve at least 0.9, where 1 is the maximum; inactive = score below 0.9). As to conditions: HepG2 Attagene CIS TGFb reporter, mRNA transcription; actives raise or lower the signal. The essentials: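 Multiplexed cis-reporter HepG2 system, 24 h treatment; mRNA induction read by fluorescence after RT-PCR and CE; DMSO negative control, bidirectional curve fitting.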

Test [3] in a line: ATG_VDRE_CIS: Attagene CIS-FACTORIAL HepG2 Assay for human Vitamin D Receptor Element (VDRE) (AID 2282968; active = hit-call score of the fitted dose curve at least 0.9, where 1 is the maximum; inactive = score below 0.9). As to conditions: HepG2 VDRE cis-reporter transcription, actives raise or lower the signal. The method in brief: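 Compounds were applied for 24 h to HepG2 cells transfected with promoter-regulated reporter units. Total RNA was reverse-transcribed, and reporter amplicons were fluorescently labelled and sized by capillary electrophoresis.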

Test [4] addresses Nuclear receptor subfamily 1 group I member 3 (Homo sapiens) (UniProt Q14994). Nature of the test: ATG_CAR_TRANS: Attagene TRANS-FACTORIAL HepG2 Assay for human Constitutive Androstane Receptor (CAR) (AID 2282969).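 Also: activators raise reporter mRNA above DMSO so AC50 marks induction.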 As to conditions: HepG2 Attagene TRANS-FACTORIAL CAR reporter. The method in brief:
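Transiently transfected HepG2, multiplex TRANS reporters (CAR-Gal4 chimera driving GAL4-UAS reporter). 24 h dosing. Readout: reporter transcript by RT-PCR + capillary electrophoresis, fluorescence intensity; positive direction vs DMSO.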

The target in test [5] is Estrogen receptor (Homo sapiens) (UniProt P03372). Nature of the test: ATG_ERa_TRANS: Attagene TRANS-FACTORIAL HepG2 Assay for human Estrogen Receptor alpha (ERa) (AID 2282970). As to conditions: HepG2 Attagene TRANS ERa GAL4 reporter, mRNA. The method in brief:
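Reporter transcripts were measured 24 h after dosing by RT-PCR with fluorescent primer extension and capillary electrophoresis. The system is transiently transfected HepG2 expressing exogenous NR-Gal4 chimeras driving GAL4-UAS reporters; DMSO is the baseline.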

The target of test [6] is X-box-binding protein 1 (Homo sapiens) (UniProt P17861). Nature of the test: ATG_Xbp1_CIS: Attagene CIS-FACTORIAL HepG2 Assay for human X-box Binding Protein 1 (XBP1) (AID 2282972; active = hit-call score of the fitted dose curve at least 0.9, where 1 is the maximum; inactive = score below 0.9). As to conditions: HepG2 XBP1 cis-element reporter, Attagene multiplex; actives raise or lower the signal. The essentials: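 Multiplexed cis-reporter readout in transfected HepG2 liver cells. Exposure lasted 24 hours. Activity in either direction was fitted against DMSO as negative control and baseline.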
Chain of X-box-binding protein 1 (Homo sapiens) (P17861 whole entry, looked up): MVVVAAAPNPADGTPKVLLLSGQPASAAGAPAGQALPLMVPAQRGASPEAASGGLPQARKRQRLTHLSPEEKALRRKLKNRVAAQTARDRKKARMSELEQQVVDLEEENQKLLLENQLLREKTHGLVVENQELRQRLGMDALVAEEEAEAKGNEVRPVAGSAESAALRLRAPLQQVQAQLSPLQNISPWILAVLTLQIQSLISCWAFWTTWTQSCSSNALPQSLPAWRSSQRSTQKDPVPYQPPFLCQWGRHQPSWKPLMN

Test [7] in a line: ATG_GAL4_TRANS: Attagene TRANS-FACTORIAL HepG2 Assay for GAL4 (Internal Marker) (AID 2282976). Particulars: HepG2 Attagene TRANS GAL4 internal marker reporter. The method in brief: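 In transfected human HepG2 liver cells dosed 24 h, GAL4 reporter mRNA serves as a baseline marker. Detection by RT-PCR with fluorescent capillary electrophoresis, activity fitted upward relative to DMSO.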

Test [8] addresses Estrogen-related receptor gamma (Homo sapiens) (UniProt P62508). The test can be described thus: ATG_ERRg_TRANS: Attagene TRANS-FACTORIAL HepG2 Assay for human Estrogen-Related Receptor gamma (ERRg) (AID 2282977).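 Also: hits increase reporter signal over DMSO so potencies reflect activators.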 As to conditions: HepG2 Attagene TRANS reporter, ERRg transactivation. The method in brief: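 Exogenous NR-Gal4 chimera activity measured as reporter transcript induction after 24 h in transiently transfected HepG2 cells. RNA reverse-transcribed, PCR-amplified, 6-FAM-labelled and resolved by capillary electrophoresis; increase over DMSO baseline.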

Test [9] deals with Hepatocyte nuclear factor 4-alpha (Homo sapiens) (UniProt P41235). The test can be described thus: ATG_HNF4a_TRANS: Attagene TRANS-FACTORIAL HepG2 Assay for human Hepatocyte Nuclear Factor 4 alpha (HNF4a) (AID 2282982). Particulars: HepG2 HNF4a transactivation reporter, mRNA readout. The method in brief:
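Endpoint reflects transcriptional activation of a GAL4-UAS reporter by an HNF4a-GAL4 chimera in transfected HepG2 cells, 24 h post-dosing. Fluorescence from RT-PCR products separated by capillary electrophoresis; DMSO baseline.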

Test [10] is described as follows: ATG_M_06_TRANS: Attagene TRANS-FACTORIAL HepG2 Assay for M06 Transcription Factor (Internal Marker) (AID 2282983). As to conditions: HepG2 Attagene TRANS M06 internal marker reporter. The method in brief: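 Background-control reporter readout: after 24 h chemical exposure of transiently transfected HepG2 (GAL4-UAS reporter units), mRNA quantified by RT-PCR with fluorescent labeling and capillary electrophoresis. Gain-of-signal fitting against DMSO baseline.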

Test [11] can be described thus: ATG_M_32_TRANS: Attagene TRANS-FACTORIAL HepG2 Assay for M32 Transcription Factor (Internal Marker) (AID 2282984). As to conditions: HepG2 Attagene TRANS M32 internal marker reporter. The method in brief: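 Internal-marker readout from a multiplexed transcription reporter panel. HepG2 cells were transfected with GAL4-UAS reporter units, treated 24 hours, and reporter transcript levels determined by fluorescence after RT-PCR and capillary separation.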

The target of test [12] is Nuclear receptor subfamily 4 group A member 2 (Homo sapiens) (UniProt P43354). Nature of the test: ATG_NURR1_TRANS: Attagene TRANS-FACTORIAL HepG2 Assay for human Nuclear Receptor Related Protein 1 (NURR1) (AID 2282985). As to conditions: HepG2 Attagene TRANS reporter, mRNA readout. The method in brief: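 Endpoint: reporter mRNA increase relative to DMSO. HepG2 cells transfected with reporter units, treated 24 h; RNA processed by RT-PCR, labelling, HpaI digestion and capillary electrophoresis.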
Chain of Nuclear receptor subfamily 4 group A member 2 (Homo sapiens) (P43354 whole entry, looked up): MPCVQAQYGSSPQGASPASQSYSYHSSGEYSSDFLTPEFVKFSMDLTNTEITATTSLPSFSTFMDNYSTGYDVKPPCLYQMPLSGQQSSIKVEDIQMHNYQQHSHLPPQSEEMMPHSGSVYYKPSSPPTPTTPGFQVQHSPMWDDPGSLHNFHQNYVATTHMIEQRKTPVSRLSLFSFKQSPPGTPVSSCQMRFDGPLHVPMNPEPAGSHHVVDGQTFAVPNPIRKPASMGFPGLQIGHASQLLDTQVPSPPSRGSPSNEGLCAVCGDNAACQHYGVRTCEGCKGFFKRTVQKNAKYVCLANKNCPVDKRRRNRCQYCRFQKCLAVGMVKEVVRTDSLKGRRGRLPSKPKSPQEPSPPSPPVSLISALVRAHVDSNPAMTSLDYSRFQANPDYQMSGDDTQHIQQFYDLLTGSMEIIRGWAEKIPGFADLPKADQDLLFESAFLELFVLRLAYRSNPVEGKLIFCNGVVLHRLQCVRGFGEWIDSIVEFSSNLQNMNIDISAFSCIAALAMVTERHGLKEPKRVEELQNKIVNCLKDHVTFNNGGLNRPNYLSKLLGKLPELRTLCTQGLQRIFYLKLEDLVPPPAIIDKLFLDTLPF

Test [13] deals with Transcriptional activator Myb (Homo sapiens) (UniProt P10242). Nature of the test: ATG_Myb_CIS: Attagene CIS-FACTORIAL HepG2 Assay for human Myeloblastosis (Myb) Proto-Oncogene Transcription Factor (AID 2282986; active = hit-call score of the fitted dose curve at least 0.9, where 1 is the maximum; inactive = score below 0.9). Particulars: HepG2 Attagene CIS-FACTORIAL Myb reporter transcription; actives raise or lower the signal. The essentials:
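Using HepG2 liver cells bearing transiently transfected cis-promoter reporter constructs, the assay measures induction or loss of reporter mRNA after 24 hours of dosing. Detection used fluorescently labeled RT-PCR products separated by capillary electrophoresis.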

Test [14] deals with Nuclear respiratory factor 1 (Homo sapiens) (UniProt Q16656). The test can be described thus: ATG_NRF1_CIS: Attagene CIS-FACTORIAL HepG2 Assay for human Nuclear Respiratory Factor 1 (NRF1) Orphan Gene (AID 2282987; active = hit-call score of the fitted dose curve at least 0.9, where 1 is the maximum; inactive = score below 0.9). Particulars: HepG2 NRF1 cis-element reporter, Attagene multiplex; actives raise or lower the signal. The essentials: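 Reporter mRNA induction or loss in HepG2 cells after 24 h dosing; cis-regulated reporter constructs report endogenous transcription-factor activity. Quantified by RT-PCR/capillary electrophoresis fluorescence, DMSO-referenced.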
Chain of Nuclear respiratory factor 1 (Homo sapiens) (Q16656 whole entry, looked up): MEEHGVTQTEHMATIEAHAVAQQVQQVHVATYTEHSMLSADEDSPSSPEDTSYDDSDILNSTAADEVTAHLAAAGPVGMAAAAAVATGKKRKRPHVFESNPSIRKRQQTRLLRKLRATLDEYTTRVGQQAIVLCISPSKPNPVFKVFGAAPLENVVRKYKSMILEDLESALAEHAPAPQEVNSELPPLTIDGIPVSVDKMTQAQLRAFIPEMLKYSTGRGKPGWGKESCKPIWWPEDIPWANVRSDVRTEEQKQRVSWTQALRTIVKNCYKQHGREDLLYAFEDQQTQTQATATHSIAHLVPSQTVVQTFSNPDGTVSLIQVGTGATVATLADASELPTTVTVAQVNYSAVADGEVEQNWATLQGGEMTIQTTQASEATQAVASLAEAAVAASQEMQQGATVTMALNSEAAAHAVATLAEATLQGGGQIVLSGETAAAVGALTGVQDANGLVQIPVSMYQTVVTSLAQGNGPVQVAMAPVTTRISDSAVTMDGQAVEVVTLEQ

A short description of test [15]: ATG_M_19_TRANS: Attagene TRANS-FACTORIAL HepG2 Assay for M19 Transcription Factor (Internal Marker) (AID 2282974). As to conditions: HepG2 Attagene TRANS-FACTORIAL M19 internal marker reporter. The method in brief:
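Multiplexed TRANS format: HepG2 liver cells bearing transient GAL4-UAS reporter units, chemical treatment 24 h, reporter transcripts quantified by RT-PCR plus capillary electrophoresis. DMSO defines baseline.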

The target of test [16] is Oxysterols receptor LXR-alpha (Homo sapiens) (UniProt Q13133). The test can be described thus: ATG_LXRa_TRANS: Attagene TRANS-FACTORIAL HepG2 Assay for human Liver X Receptor alpha (LXRa) (AID 2282980). Particulars: HepG2 Attagene TRANS reporter, LXRa transactivation. The method in brief: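 Chemical-induced reporter mRNA measured by RT-PCR with fluorescent labelling and capillary electrophoresis after 24 h dosing of transiently transfected HepG2 cells expressing exogenous NR-Gal4 chimeras; increases scored against DMSO baseline.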
Chain of Oxysterols receptor LXR-alpha (Homo sapiens) (Q13133 whole entry, looked up, the tested form may be a part): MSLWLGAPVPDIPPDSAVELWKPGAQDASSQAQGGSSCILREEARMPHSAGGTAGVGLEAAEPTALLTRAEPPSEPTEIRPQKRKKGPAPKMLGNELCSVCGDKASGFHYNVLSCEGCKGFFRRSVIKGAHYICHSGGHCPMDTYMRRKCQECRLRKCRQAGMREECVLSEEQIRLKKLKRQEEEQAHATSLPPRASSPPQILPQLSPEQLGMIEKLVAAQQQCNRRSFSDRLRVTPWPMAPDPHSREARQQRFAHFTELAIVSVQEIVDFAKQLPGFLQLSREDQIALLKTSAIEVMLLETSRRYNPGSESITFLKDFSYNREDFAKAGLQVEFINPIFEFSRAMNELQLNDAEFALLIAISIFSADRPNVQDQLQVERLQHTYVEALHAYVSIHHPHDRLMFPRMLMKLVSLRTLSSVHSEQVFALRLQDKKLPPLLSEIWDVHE

Test [17] concerns the target Oxysterols receptor LXR-beta (Homo sapiens) (UniProt P55055). Nature of the test: ATG_LXRb_TRANS: Attagene TRANS-FACTORIAL HepG2 Assay for human Liver X Receptor beta (LXRb) (AID 2282981). Particulars: HepG2 Attagene TRANS GAL4-LXRb reporter, mRNA. The method in brief: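 Multiplexed reporter assay, HepG2, 24 h dosing. Fluorescence of labelled RT-PCR products after capillary electrophoresis gives transcript level; positive fitting direction relative to DMSO.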

In test [18] the target is Steroid hormone receptor ERR1 (Homo sapiens) (UniProt P11474). The test can be described thus: ATG_ERRa_TRANS: Attagene TRANS-FACTORIAL HepG2 Assay for human Estrogen-Related Receptor alpha (ERRa) (AID 2282971). As to conditions: HepG2 Attagene TRANS reporter, ERRa transactivation. The method in brief:
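Reporter transcripts from ERRa-Gal4 chimera activity measured in transiently transfected human HepG2 cells 24 hours after dosing, using RT-PCR with 6-FAM primer extension, HpaI digestion and capillary electrophoresis; DMSO is baseline.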

Test [19] concerns the target Glucocorticoid receptor (Homo sapiens) (UniProt P04150). Nature of the test: ATG_GR_TRANS: Attagene TRANS-FACTORIAL HepG2 Assay for human Glucocorticoid Receptor (GR) (AID 2282978).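 Also: activators score as hits since higher reporter transcript over DMSO is fitted.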 Particulars: HepG2 Attagene TRANS GR reporter, mRNA transcription. The method in brief:
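Transiently transfected HepG2 cells express chimeric NR-GAL4 proteins acting on GAL4-UAS reporter units. Compounds are applied for 24 h. mRNA induction over DMSO is measured by capillary electrophoresis.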

In test [20] the target is Bile acid receptor (Homo sapiens) (UniProt Q96RI1). The test can be described thus: ATG_FXR_TRANS: Attagene TRANS-FACTORIAL HepG2 Assay for Farnesoid X Receptor (FXR) (AID 2282979).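 Also: hits raise reporter mRNA above DMSO so AC50 marks FXR activation.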 As to conditions: HepG2 Attagene TRANS FXR-GAL4 reporter transcription. The method in brief: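 Reporter transcripts from transfected HepG2 cells were measured 24 h after dosing, using RT-PCR with capillary electrophoresis of 6-FAM-labelled fragments. The read-out reflects activity of exogenous FXR-Gal4 chimera on GAL4-UAS units, with induction relative to DMSO.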
Chain of Bile acid receptor (Homo sapiens) (Q96RI1 whole entry, looked up, the tested form may be a part): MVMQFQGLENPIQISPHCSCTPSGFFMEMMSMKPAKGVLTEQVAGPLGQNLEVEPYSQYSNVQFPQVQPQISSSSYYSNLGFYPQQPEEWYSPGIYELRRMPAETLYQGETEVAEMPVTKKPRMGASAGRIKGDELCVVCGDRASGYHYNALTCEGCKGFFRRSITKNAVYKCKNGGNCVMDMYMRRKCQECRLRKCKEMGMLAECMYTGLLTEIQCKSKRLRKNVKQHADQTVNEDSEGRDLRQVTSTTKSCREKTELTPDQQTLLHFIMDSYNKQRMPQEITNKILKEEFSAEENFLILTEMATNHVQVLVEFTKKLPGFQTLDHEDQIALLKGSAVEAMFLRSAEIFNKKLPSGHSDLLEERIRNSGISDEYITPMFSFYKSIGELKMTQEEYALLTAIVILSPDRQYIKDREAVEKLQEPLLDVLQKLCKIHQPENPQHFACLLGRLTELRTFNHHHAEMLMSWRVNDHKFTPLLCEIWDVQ

Values joined by “and” are separate entries in the source; they are usually repeats but may differ in a detail not shown here. Equal values may be shown once. Inconclusive results are not listed. Active and inactive are the calls of the source. The calls were made as follows, unless noted: active = hit-call score of the fitted dose curve at least 0.9, where 1 is the maximum; inconclusive = response in the unintended direction; inactive = score below 0.9.

Chain of Nuclear receptor subfamily 1 group I member 3 (Homo sapiens) (Q14994 whole entry, looked up, the tested form may be a part): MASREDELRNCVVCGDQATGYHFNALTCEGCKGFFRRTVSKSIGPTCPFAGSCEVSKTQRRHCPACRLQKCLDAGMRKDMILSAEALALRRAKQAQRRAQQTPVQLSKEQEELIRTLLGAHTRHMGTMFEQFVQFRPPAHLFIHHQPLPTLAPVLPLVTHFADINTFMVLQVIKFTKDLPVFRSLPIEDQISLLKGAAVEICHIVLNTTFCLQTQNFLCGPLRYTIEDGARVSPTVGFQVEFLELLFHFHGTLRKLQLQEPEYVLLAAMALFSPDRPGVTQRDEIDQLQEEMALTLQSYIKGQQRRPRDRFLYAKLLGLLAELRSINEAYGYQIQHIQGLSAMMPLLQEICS
Chain of Oxysterols receptor LXR-beta (Homo sapiens) (P55055 whole entry, looked up, the tested form may be a part): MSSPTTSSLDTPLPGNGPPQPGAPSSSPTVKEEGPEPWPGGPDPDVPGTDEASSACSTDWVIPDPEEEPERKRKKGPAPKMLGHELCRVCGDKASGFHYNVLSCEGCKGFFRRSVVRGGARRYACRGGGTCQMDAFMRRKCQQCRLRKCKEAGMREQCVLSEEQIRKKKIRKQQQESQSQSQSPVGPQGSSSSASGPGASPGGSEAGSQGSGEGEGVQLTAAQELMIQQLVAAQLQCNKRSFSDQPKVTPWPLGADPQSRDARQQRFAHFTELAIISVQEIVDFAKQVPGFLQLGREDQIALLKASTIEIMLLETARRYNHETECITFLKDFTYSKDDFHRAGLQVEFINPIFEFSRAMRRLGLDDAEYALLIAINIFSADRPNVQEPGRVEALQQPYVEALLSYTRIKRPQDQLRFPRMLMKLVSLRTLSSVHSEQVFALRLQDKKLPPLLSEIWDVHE
Chain of Transcriptional activator Myb (Homo sapiens) (P10242 whole entry, looked up): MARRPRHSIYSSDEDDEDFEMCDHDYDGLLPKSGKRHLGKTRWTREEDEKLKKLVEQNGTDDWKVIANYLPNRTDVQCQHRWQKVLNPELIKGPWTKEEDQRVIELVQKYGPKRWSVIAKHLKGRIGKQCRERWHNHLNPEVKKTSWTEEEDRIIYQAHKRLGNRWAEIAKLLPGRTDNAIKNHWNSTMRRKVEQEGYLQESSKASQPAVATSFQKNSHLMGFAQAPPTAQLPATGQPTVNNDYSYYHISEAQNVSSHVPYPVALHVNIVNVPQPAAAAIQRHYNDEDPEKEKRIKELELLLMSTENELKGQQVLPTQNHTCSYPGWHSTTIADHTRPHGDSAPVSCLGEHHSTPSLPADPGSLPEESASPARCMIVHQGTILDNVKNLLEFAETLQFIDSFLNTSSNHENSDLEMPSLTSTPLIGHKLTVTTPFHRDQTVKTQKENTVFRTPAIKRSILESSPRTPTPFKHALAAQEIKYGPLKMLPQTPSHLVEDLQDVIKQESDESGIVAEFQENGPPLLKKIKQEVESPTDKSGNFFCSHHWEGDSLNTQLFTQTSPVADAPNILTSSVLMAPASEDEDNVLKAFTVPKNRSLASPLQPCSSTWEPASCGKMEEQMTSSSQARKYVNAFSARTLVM
Chain of Steroid hormone receptor ERR1 (Homo sapiens) (P11474 whole entry, looked up, the tested form may be a part): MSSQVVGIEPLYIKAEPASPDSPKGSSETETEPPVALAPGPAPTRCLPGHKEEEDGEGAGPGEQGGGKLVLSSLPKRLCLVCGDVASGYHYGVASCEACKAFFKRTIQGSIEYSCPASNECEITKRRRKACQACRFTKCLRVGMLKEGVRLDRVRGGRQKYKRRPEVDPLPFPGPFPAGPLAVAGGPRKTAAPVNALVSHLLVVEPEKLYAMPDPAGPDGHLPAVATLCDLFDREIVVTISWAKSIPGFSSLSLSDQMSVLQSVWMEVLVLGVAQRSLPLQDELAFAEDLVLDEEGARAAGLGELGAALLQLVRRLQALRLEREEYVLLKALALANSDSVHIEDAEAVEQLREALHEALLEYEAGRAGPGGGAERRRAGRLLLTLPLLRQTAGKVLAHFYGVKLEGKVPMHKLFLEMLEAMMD
Chain of Hepatocyte nuclear factor 4-alpha (Homo sapiens) (P41235 whole entry, looked up, the tested form may be a part): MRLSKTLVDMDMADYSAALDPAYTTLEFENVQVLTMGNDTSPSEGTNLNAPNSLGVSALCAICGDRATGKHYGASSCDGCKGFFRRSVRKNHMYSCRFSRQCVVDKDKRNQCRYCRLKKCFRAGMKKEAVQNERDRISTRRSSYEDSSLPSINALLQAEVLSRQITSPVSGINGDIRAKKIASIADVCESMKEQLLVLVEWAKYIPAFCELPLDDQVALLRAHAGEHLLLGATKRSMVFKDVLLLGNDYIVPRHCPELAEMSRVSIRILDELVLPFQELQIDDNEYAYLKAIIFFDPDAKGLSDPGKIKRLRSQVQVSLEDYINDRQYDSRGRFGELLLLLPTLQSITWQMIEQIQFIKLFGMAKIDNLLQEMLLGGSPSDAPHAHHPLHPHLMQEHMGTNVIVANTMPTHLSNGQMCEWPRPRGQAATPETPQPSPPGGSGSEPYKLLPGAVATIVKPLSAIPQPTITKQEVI

In the case of `CCOc1ccc2[nH]cc(C(=O)NCc3ccccc3)c(=O)c2n1`, the call in test [1], in test [2], in test [4], in [5], in [6] and in test [7] was inactive. Moreover, the result in test [8], in test [9], in [10], in test [11], in [12] and in test [13] was inactive. Moreover, the call in [14] was inactive. For the same compound, the AC50 in test [3] was 27.6 µM (active).
As to `OCC(CO)(CO)CO`, the compound was classed as inactive in test [1], in test [2], in test [3], in [4], in test [5] and in test [6]. Also, the compound was called inactive in test [15], in test [16], in test [17], in test [9], in test [10] and in test [12]. The result in [13] and in test [14] was inactive.
Turning to `FC(F)(F)COC(OCC(F)(F)F)OCC(F)(F)F`, the compound was called inactive in test [1], in [2], in test [3], in test [4], in test [5] and in [18]. Besides, the call in [6], in [7], in test [8], in test [19], in [20] and in test [17] was inactive. Also, the call in [10], in [12] and in test [13] was inactive.
On to `FC(F)C(F)(F)COCC1CO1` (stereo not given), for which the compound was classed as inactive in test [1], in [2], in test [3], in test [4], in test [18] and in test [6]. Besides, the outcome in test [15], in test [8], in test [20], in test [16], in test [10] and in test [11] was inactive. In addition, the compound was classed as inactive in test [12] and in [13]. Also, the AC50 in test [5] is 82 µM (active) and 39.8 µM (active).
As for `OC(CCl)CCl`, the outcome in test [1], in test [2], in [3], in test [4], in test [5] and in [6] was inactive. The compound was classed as inactive in [15], in [7], in test [19], in test [17], in [9] and in [10]. Moreover, the compound was called inactive in [11] and in test [13].
With `C[C@@H](Oc1ccc(CNC(=O)c2cccnc2Oc2ccc3c(c2)OCO3)c(F)c1)C(=O)O`, the compound was classed as inactive in test [1], in test [2], in [3], in test [4], in [5] and in test [18]. For the same compound, the call in test [6], in test [7], in [8], in test [19], in test [20] and in test [17] was inactive. Moreover, the compound was classed as inactive in test [10], in [11], in [12] and in [13].
In the case of `OCCOCCOCCO`, the compound was classed as inactive in test [1], in test [2], in [3], in [4], in test [5] and in test [6]. The compound was called inactive in [15], in [19], in test [10], in test [11], in test [12] and in [13]. Further, in test [14], the outcome was inactive.
As to `FC(F)(F)C(F)(F)C(F)(F)C(F)(F)C(F)(F)C(F)(F)I`, the result in test [1], in [2], in [3], in test [4], in test [18] and in [6] was inactive. Moreover, the compound was classed as inactive in test [15], in [7], in test [8], in [19], in test [20] and in test [16]. Also, the result in test [17], in [10], in [11], in [12], in [13] and in test [14] was inactive. The AC50 in test [5] was 13.7 µM (active) and 17 µM (active).
